The source of these data is PubChem BioAssay (NCATS).

Inconclusive results are not listed. Calls of active or inactive are those of the source. Calls follow the shape of the dose curve; as a rule, active = well fitted curve in the direction sought with a large enough effect; inconclusive = small, poorly fitted or top-dose-only effect, or another doubt; inactive = no such curve, though single readings can be large; an effect the other way counts as inactive or inconclusive.

Assay [1] is described as follows: qHTS of pediatric cancer cell lines to identify multiple opportunities for drug repurposing: Primary screen for TC32 cells (AID 1347089). Also: nearly all actives have a fitted effect of over 60% in size. Also: potency is read from the fitted curve at half-maximal effect. A digest of the protocol:
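A viability screen of TC32 cells was run over 48 h, with primary MIPE doses spanning 0.78 nM–46 µM and NPC doses 0.59 nM–46 µM. ATP luminescence (CellTiter-Glo) served as the read-out.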
In general terms: In qHTS, concentration-response curves come from the screen itself.

The nature of assay [2]: qHTS of pediatric cancer cell lines to identify multiple opportunities for drug repurposing: Primary screen for SJ-GBM2 cells (AID 1347091). Also: potency is read from the fitted curve at half-maximal effect. Summed up: (§1)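 Viability measured as metabolically active cells via CellTiter-Glo luminescence following 48 hours of compound exposure, 11-point dilutions in confirmatory testing. 500-1,000 cells/well plated 5 hours before dosing; controls were DMSO and 2.3 µM bortezomib.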

Assay [3] is described as follows: qHTS of pediatric cancer cell lines to identify multiple opportunities for drug repurposing: Primary screen for BT-37 cells (AID 1347094). Also: potency is read from the fitted curve at half-maximal effect. Summed up:
(§2)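 500-1,000 cells/well; 5 h pre-incubation 37 °C/5% CO2; compound pinned; 48 h; CellTiter-Glo, 15 min RT; luminescence. MIPE 11-pt from 0.78 nM, NPC 8-pt from 0.59 nM final. Bortezomib 2.3 µM final as positive control.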

Assay [4] is described as follows: qHTS of pediatric cancer cell lines to identify multiple opportunities for drug repurposing: Primary screen for NB-EBc1 cells (AID 1347095). Also: potency is read from the fitted curve at half-maximal effect. A digest of the protocol:
as §2

The nature of assay [5]: qHTS of pediatric cancer cell lines to identify multiple opportunities for drug repurposing: Primary screen for U-2 OS cells (AID 1347096). Also: nearly all actives have a fitted effect of over 50% in size. Summed up:
(§3)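 Viability after 48 h compound treatment at 37C, 500-1,000 cells/well, read as ATP luminescence with CellTiter-Glo. Primary screens used 11-point (MIPE, 0.78 nM-46 µM) or 8-point (NPC, 0.59 nM-46 µM) final concentrations; follow-up screens used 11-point dilutions.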

Assay [6] can be described thus: qHTS of pediatric cancer cell lines to identify multiple opportunities for drug repurposing: Primary screen for SK-N-SH cells (AID 1347098). Also: nearly all actives have a fitted effect of over 65% in size. Also: potency is read from the fitted curve at half-maximal effect. Summed up: (§4)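 Cells (500-1,000/well) rested 5 h, then received compounds for 48 h; metabolically active cells were measured by CellTiter-Glo luminescence. Final concentrations spanned up to 46 µM (MIPE, 11-point) or 0.59 nM-46 µM (NPC, 8-point) in primary screens, 11-point in follow-ups.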

Assay [7] can be described thus: qHTS of pediatric cancer cell lines to identify multiple opportunities for drug repurposing: Primary screen for Rh18 cells (AID 1347102). Also: nearly all actives have a fitted effect of over 65% in size. Also: potency is read from the fitted curve at half-maximal effect. Summed up:
as §3

A short description of assay [8]: qHTS of pediatric cancer cell lines to identify multiple opportunities for drug repurposing: Primary screen for OHS-50 cells (AID 1347103). Also: potency is read from the fitted curve at half-maximal effect; nearly all actives have a fitted effect of over 40% in size. A digest of the protocol:
as §4

A short description of assay [9]: qHTS of pediatric cancer cell lines to identify multiple opportunities for drug repurposing: Primary screen for RD cells (AID 1347104). Also: nearly all actives have a fitted effect of over 55% in size. Also: potency is read from the fitted curve at half-maximal effect. A digest of the protocol:
as §2

Assay [10] is described as follows: qHTS of pediatric cancer cell lines to identify multiple opportunities for drug repurposing: Primary screen for LAN-5 cells (AID 1347100). Also: potency is read from the fitted curve at half-maximal effect. A digest of the protocol: as §3
Assay [11] in a line: qHTS of pediatric cancer cell lines to identify multiple opportunities for drug repurposing: Primary screen for BT-12 cells (AID 1347101). Also: nearly all actives have a fitted effect of over 25% in size. Also: potency is read from the fitted curve at half-maximal effect. Summed up: as §4
Assay [12] can be described thus: qHTS of pediatric cancer cell lines to identify multiple opportunities for drug repurposing: Primary screen for A673 cells (AID 1347092). Also: nearly all actives have a fitted effect of over 45% in size. Also: potency is read from the fitted curve at half-maximal effect. Summed up: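 Titration-based qHTS on A673 cells: MIPE compounds spanned 11 points (0.78 nM to 46 µM final), NPC compounds 8 points (0.59 nM to 46 µM final). Viability after 48 h was measured by ATP luminescence.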
Assay [13] is described as follows: qHTS of pediatric cancer cell lines to identify multiple opportunities for drug repurposing: Primary screen for SK-N-MC cells (AID 1347093). Also: potency is read from the fitted curve at half-maximal effect. Summed up: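 Metabolically active cells were quantified by ATP-dependent luminescence (CellTiter-Glo, 15 min at room temperature) following 48 h treatment. Cells had been plated at 500-1,000 per well and settled for 5 h beforehand.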

A short description of assay [14]: qHTS of pediatric cancer cell lines to identify multiple opportunities for drug repurposing: Primary screen for NB1643 cells (AID 1347099). Also: nearly all actives have a fitted effect of over 50% in size. Also: potency is read from the fitted curve at half-maximal effect. A digest of the protocol:
as §2

Assay [15] can be described thus: qHTS of pediatric cancer cell lines to identify multiple opportunities for drug repurposing: Primary screen for Saos-2 cells (AID 1347097). Also: nearly all actives have a fitted effect of over 40% in size. Also: potency is read from the fitted curve at half-maximal effect. A digest of the protocol:
as §2

Assay [16] in a line: qHTS of pediatric cancer cell lines to identify multiple opportunities for drug repurposing: Primary screen for DAOY cells (AID 1347090). Also: nearly all actives have a fitted effect of over 55% in size. Also: potency is read from the fitted curve at half-maximal effect. A digest of the protocol: as §1

For `C[C@]12CCC(=O)C=C1C=C[C@@H]1[C@@H]2CC[C@@]2(C)[C@H]1CC[C@@]21CCC(=O)O1`, the Potency result in assay [1], in assay [2], in [3], in [4], in [5] and in assay [6] was “inactive” in each case. In addition, the Potency result in assay [7] and in [9] was “inactive” throughout. Further, the Potency in assay [8] is 15.5 µM (active).

As for `CCc1oc2ccccc2c1C(=O)c1cc(Br)c(O)c(Br)c1`, the Potency entry in [1], in assay [3], in assay [5], in assay [10], in assay [11] and in assay [7] was “inactive” throughout. For the same compound, the Potency in [6] is 19.4 µM (active).

Regarding `CN1CCc2cccc3c2[C@H]1Cc1ccc(O)c(O)c1-3`, the Potency entry in [5] was “inactive”. Also, the Potency in assay [10] is 11.9 µM (active).

Turning to `O=c1[nH]c(=O)n([C@H]2C[C@H](O)[C@@H](CO)O2)cc1F`, the Potency was 0.264 µM (active) in assay [1]; 0.841 µM (active) in assay [12]; 6.68 µM (active) in assay [13]; 2.37 µM (active) in assay [4]; 1.33 µM (active) in assay [10]. Besides, the Potency entry in assay [5], in [6], in assay [14] and in [7] was “inactive” throughout.

For `C#C[C@]1(OC(C)=O)CC[C@H]2[C@@H]3CCC4=C/C(=N/O)CC[C@@H]4[C@H]3CC[C@@]21CC`, the Potency entry in [5], in assay [11] and in assay [7] was “inactive” throughout. Further, the Potency in assay [10] was 23.7 µM (active); in assay [9] it was 29.9 µM (active).

For `CC[C@]12CCCN3CCc4c(n(c5ccccc45)C(=O)C1)[C@@H]32`, the Potency is 10.6 µM (active) in assay [12]; 5.96 µM (active) in assay [13]; 1.88 µM (active) in [4]; 13.3 µM (active) in assay [15]; 27.6 µM (active) in [8]. Besides, the Potency entry in [5] and in assay [14] was “inactive” each time.

For the compound `C#C[C@]1(O)CC[C@H]2[C@@H]3CCC4=Cc5oncc5C[C@]4(C)[C@H]3CC[C@@]21C`, the Potency result in assay [1], in assay [16], in assay [5], in assay [6] and in assay [14] was “inactive” each time. Further, the Potency in assay [8] was 24.6 µM (active).

Consider `CCc1oc2ccccc2c1C(=O)c1cc(I)c(O)c(I)c1`, for which the Potency result in assay [1], in assay [12], in assay [3], in assay [5], in assay [6] and in [10] was “inactive” in each case. Further, the Potency entry in [7] is “inactive”.

Regarding `NC(=O)n1c(O)c(C(=O)c2cccs2)c2cc(Cl)ccc21`, the Potency entry in [1], in assay [5] and in assay [7] was “inactive” throughout. In addition, the Potency was 15 µM (active) in assay [2] and 16.8 µM (active) in [4].

`CC(=O)OC[C@H]1O[C@@H](n2ncc(=O)[nH]c2=O)[C@H](OC(C)=O)[C@@H]1OC(C)=O`: in [13], the Potency is 0.335 µM (active). Besides, the Potency result in assay [5], in [6] and in assay [7] was “inactive” each time.

In the case of `COc1ccc(C(Cl)=C(c2ccc(OC)cc2)c2ccc(OC)cc2)cc1`, the Potency result in assay [1], in [16], in assay [13], in assay [6], in assay [14] and in assay [7] was “inactive” throughout. The Potency result in [9] was “inactive”.

On to `CC[C@H](c1ccc(O)cc1)[C@@H](CC)c1ccc(O)cc1`, for which the Potency was 3.35 µM (active) in [2], 23.7 µM (active) in assay [15], 19.4 µM (active) in assay [6] and 27.6 µM (active) in [8]. In addition, the Potency entry in assay [10] and in [7] was “inactive” in each case.

Regarding `CC(C)=CCOc1ccc(/C=C/C(=O)c2ccc(OCC=C(C)C)cc2OCC(=O)O)cc1`, the Potency result in [1], in assay [3], in assay [5] and in assay [7] was “inactive” throughout. In [14], the Potency was 23.7 µM (active).

Regarding `O=C(Nc1ccccc1)OCC(CN1CCCCC1)OC(=O)Nc1ccccc1` (configuration not stated), the Potency result in assay [1], in assay [16], in assay [13], in assay [4], in assay [5] and in assay [14] was “inactive” throughout. For the same compound, the Potency in [9] is 29.9 µM (active).

In the case of `CCCCC(CC)COC(=O)/C=C/c1ccc(OC)cc1` (configuration not stated), the Potency entry in assay [1], in assay [16], in [13], in [4], in [5] and in assay [15] was “inactive” each time. Besides, the Potency result in [6], in assay [14], in assay [10], in [11], in assay [7] and in assay [9] was “inactive” each time.

As to `CCN(CC)CCNc1ccc(CO)c2sc3ccccc3c(=O)c12`, the Potency in assay [13] was 21.1 µM (active); in [4], 7.5 µM (active); in assay [6] it was 17.2 µM (active); in assay [14], 16.8 µM (active); in assay [10], 13.3 µM (active); in assay [11], 13.8 µM (active). For the same compound, the figures for the Potency in assay [8] and in assay [9] were 24.6 µM (active) and 23.7 µM (active), respectively.

Take `CCCCCCCCCCCCCC[N+](C)(C)Cc1ccccc1`: the Potency was 21.1 µM (active) in assay [2]; 13.3 µM (active) in assay [12]; 11.9 µM (active) in assay [13]; 24.6 µM (active) in [3]; 23.7 µM (active) in [15]; 30.7 µM (active) in assay [6]. Also, the Potency in assay [10] is 21.1 µM (active); in assay [11] it was 6.92 µM (active); in assay [7], 5.96 µM (active); in assay [8] it was 4.37 µM (active); in assay [9] it was 21.1 µM (active).

As to `O[C@@H](c1cc(C(F)(F)F)nc2c(C(F)(F)F)cccc12)[C@H]1CCCCN1`, the Potency was 21.1 µM (active) in assay [15]; 30.7 µM (active) in assay [6]; 15.5 µM (active) in [11]; 21.9 µM (active) in assay [8]; 23.7 µM (active) in assay [9].

Regarding `CCCCCCCCCCCCOCCOCCOCCOCCOCCOCCOCCOCCOCCO`, the Potency was 16.8 µM (active) in assay [16]; 21.1 µM (active) in assay [12]; 19.5 µM (active) in assay [3]; 21.1 µM (active) in assay [4]; 6.92 µM (active) in assay [11]; 15.5 µM (active) in [8]. Moreover, the Potency entry in assay [5], in assay [6], in assay [14] and in [7] was “inactive” in each case.
